KAT2A inh = inhibitors of human GCN5L2 histone acetyltransferase | AID 504327 | GCN5L2 HAT assay, ThioGlo1 CoA-SH fluorescence | Potency, µM (titrated, usually from 58.9 µM), usual class: inhibitors | 0.21% of 390,000 active | Q92830
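Fluorescence readout, Ex340nm/Em540nm: ThioGlo1 (50uM final) reacts with free CoA thiol released as 20nM GCN5L2 acetylates H3(1-25) peptide (75uM) using acetyl-CoA (70uM). Compound and enzyme sat 15 min beforehand; 20 min room-temperature reaction.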
Tb PGK inh = blocks T. brucei phosphoglycerate kinase | PGK/GAPDH coupled, Kinase-Glo luminescence, 60 min | AID 602233 | Potency, µM (highest dose often 57.5 µM), actives largely listed as inhibitors | 0.043% of 380,000 active | P07378; also: nearly all actives have a fitted effect of over 60% in size
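Luminescent ATP detection (Kinase-Glo Plus) follows a 60-minute room-temperature incubation, with wells lacking PGK as controls. Buffer: 100 mM TEA (pH 7.6), 5 mM MgCl2, 0.01% Tween-20. Coupling enzyme GAPDH (100 nM final) supplies unstable 1,3-BPG in-well.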
Pin1 inh = blocks the human prolyl isomerase Pin1. 0.009% of 390,000 active. Pin1 FP peptide displacement, HiFluor488, 10 min. Potency, µM (highest dose often 115 µM), hits mostly inhibitors. Q13526; active = well fitted inhibition curve with a large enough effect in the polarisation, with a control signal flat, not every such curve was filed as active; inconclusive = small, poorly fitted or top-dose-only effect, or effect the other way, or a change in a side signal; inactive = no such curve, though single readings can be large or run the other way; the % refers to the polarisation
Target sequence (Q13526 whole entry, looked up): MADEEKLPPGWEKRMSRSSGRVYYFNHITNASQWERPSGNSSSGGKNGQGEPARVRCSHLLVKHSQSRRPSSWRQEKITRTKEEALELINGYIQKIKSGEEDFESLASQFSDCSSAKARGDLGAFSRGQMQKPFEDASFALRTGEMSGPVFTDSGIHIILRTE
GoLoco inh red = inhibitors of human Gai1-RGS12 GoLoco interaction (red fluorophore); P63096; Gai1:RGS12 GoLoco peptide FP, rhodamine, 10 min; Potency, µM (top dose mostly 61.6 µM), hits mostly inhibitors; 0.44% of 230,000 active; AID 880; active = well fitted inhibition curve with a large enough effect, not every such curve was filed as active; inactive = no such curve, though single readings can be large or run the other way; also: nearly all actives have a fitted effect of over 30% in size
PI4K2A block = PI4K2A (human) kinase inhibition | Q9BTU6 | purified PI4K2A, ADP-Glo luminescence, 1 h; stronger effect = lower value | activity change, negative = inhibition, % at 76.9 µM | 0.13% of 420,000 active | AID 1346378; in the data active = activity change below about -50%; inconclusive = mostly about -30% to -49%
Target sequence (Q9BTU6 whole entry, looked up): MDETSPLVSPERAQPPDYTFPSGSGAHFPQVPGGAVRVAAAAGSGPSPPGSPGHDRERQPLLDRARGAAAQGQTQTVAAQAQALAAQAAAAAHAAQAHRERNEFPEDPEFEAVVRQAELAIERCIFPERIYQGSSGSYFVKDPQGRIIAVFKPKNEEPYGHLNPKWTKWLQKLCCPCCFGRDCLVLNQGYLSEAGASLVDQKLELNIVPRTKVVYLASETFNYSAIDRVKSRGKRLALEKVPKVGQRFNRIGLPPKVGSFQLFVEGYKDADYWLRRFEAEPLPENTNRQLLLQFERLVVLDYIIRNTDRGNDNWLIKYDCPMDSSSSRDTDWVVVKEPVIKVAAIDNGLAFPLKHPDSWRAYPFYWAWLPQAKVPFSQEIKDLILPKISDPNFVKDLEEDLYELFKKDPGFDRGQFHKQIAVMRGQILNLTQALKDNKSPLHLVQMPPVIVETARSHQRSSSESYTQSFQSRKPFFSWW
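ADP-Glo luminescence measured ADP generated by PI4K2A enzyme (4 ug/mL before mixing) with 1.2 mM PI substrate (pre-mix) and 300 microM ATP (pre-mix). Tris pH7.5 buffer with MgCl2, Triton X-100; 1 h reaction at ambient temperature.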
PI5P4K alpha inh = inhibitors of human PI5P4K alpha; max response, %; P48426; AID 652105; 1.2% of 330,000 active; PI5P4Kalpha enzyme, ADP-Glo luminescence, 60 min; stronger effect = lower value; active = max response of -50% or lower; inconclusive = between -30% and -50%; inactive = -30% or higher; also: value at the top dose of about 77 µM
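qHTS, 1536-well: enzyme/substrate mix, compound by pin tool, 5 microM ATP final; RT 60 min; ADP-Glo reagents 1 (45 min) then 2 (30 min); luminescence.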
Numbers stand for hits; – = inactive; ? = inconclusive; · = no result shown; ! = a repeat was not active; [ ] = dose if it differs, or a comment. An excerpt weighted towards active compounds, which were near 1.2% of everything screened. Unless noted, calls follow the shape of the dose curve; as a rule, active = well fitted curve in the direction sought with a large enough effect; inconclusive = small, poorly fitted or top-dose-only effect, or another doubt; inactive = no such curve, though single readings can be large; an effect the other way counts as inactive or inconclusive.

SMILES	KAT2A inh	Tb PGK inh	Pin1 inh	GoLoco inh red	PI4K2A block	PI5P4K alpha inh
Cc1cccc(N)c1C	·	·	·	–	·	·
CC1CN1P(=O)(Oc1ccc2ccccc2c1)N1CC1C (stereo not drawn)	·	–	–	·	–	–
O=C1NC(=O)C(=Cc2cccs2)C(=O)N1	·	–	–	·	–	–
Cn1c[n+](C)cc1C(O)c1ccccc1 (stereo not drawn)	–	–	–	14.1µM	–	–
COc1ccc(CN2C(=O)NC(=O)/C(=C/c3ccoc3)C2=O)cc1	?	?	?	–	–	-71.1
CCCCn1c(=O)c(C=Nc2ccc(Cl)cc2)c(O)n(Cc2ccco2)c1=O	–	–	?	–	–	–
CN(C)c1ccc(N)cc1	·	·	·	–	·	·
CCc1cccc(NC(=O)C2CCN(S(=O)(=O)c3ccc(Br)s3)CC2)c1	–	–	–	·	–	·
CCC(C)(C)c1ccc(O)cc1	–	–	–	8.91µM!	–	–
CCOC(=O)c1c(/N=C/C2C(=O)NC(=S)NC2=O)sc(C)c1C	–	·	·	–	·	·
CCC1(CCCC(=O)c2ccc(F)cc2)C(=O)NC(=S)NC1=O	–	–	–	2µM	–	–
COc1cc(/C=C2\C(=O)NC(=O)N(c3ccccc3)C2=O)cc(OC)c1OC	–	–	–	–	–	?
Cc1cccc(N2C(=O)/C(=C/c3ccc(N4CCN(C)CC4)o3)C(=O)NC2=S)c1C	–	–	?	–	–	–
CC1=CC(=O)NP(=O)(Oc2ccc3ccccc3c2)N1 (stereo not drawn)	32µM	–	–	13µM	–	–
Cc1cccc(CN2CCN(Cc3ccc(Cl)cc3)CC2)c1	–	–	–	–	–	–
N/C(=N\N=C/c1ccc(-c2ccc(O)c(C(=O)O)c2)o1)N[N+](=O)[O-]	?	10µM	?	–	–	·
COc1cc(OC)cc(C(=O)Nc2ccc(Cl)cc2C(=O)c2ccccc2Cl)c1	–	–	–	·	–	·
O=C1NC(=O)N(Cc2ccccc2Cl)C(=O)/C1=C/N1CCOCC1	–	–	?	–	–	?
O=C(O)CCn1cc(C=C2C(=O)NC(=O)NC2=O)c(-c2ccc(Br)cc2)n1	–	–	–	–	–	?
COc1ccc(CN2C(=O)NC(=O)/C(=C/c3cc(OC)c(OC)c(OC)c3)C2=O)cc1	–	–	–	–	–	-50.7
CN(C)C(=S)SSC(=S)N(C)C	14µM	–	–	3.2µM!	–	–
CC(=O)[O-].CC(=O)[O-].CC(=O)[O-].[Cr+3]	·	·	·	–	·	·
CCN(CC)C(=O)c1ccc2c(c1)C1C(Cl)C(Sc3ccccc3[N+](=O)[O-])CC1C(C(=O)O)N2 (stereo not drawn)	12.6µM	–	?	–	–	-59.5
COc1cc2c3c(c1OC)Oc1ccc(cc1)C[C@H]1c4c(cc(OC)c(OC)c4Oc4ccc(cc4)C[C@@H]3N(C)CC2)CCN1C	–	–	–	·	–	-91.9
O=C1NC(=S)N(c2ccccc2F)C(=O)/C1=C\c1cccs1	–	–	?	–	–	-91
SMILES	KAT2A inh	Tb PGK inh	Pin1 inh	GoLoco inh red	PI4K2A block	PI5P4K alpha inh
S=C(NCCc1ccccc1)N1Cc2ccccc2-n2nncc2C1	·	–	·	·	–	–
O=c1[nH]c(=S)[nH]c(O)c1N=Nc1cc(S(=O)(=O)Nc2ccc(Cl)cc2)ccc1Cl	–	–	?	·	–	-59.2
Cc1cc(C=C2C(=O)NC(=O)NC2=O)c(C)n1-c1ccc2c(c1)OCO2	–	–	?	–	–	?
O=C1C(I)=CC(=C(c2cc(I)c(O)c(I)c2)c2ccccc2C(=O)O)C=C1I	3.5µM	·	·	·	–	·
O=C1NC(=O)N(Cc2cccs2)C(=O)/C1=C/c1ccc(N2CCOCC2)cc1	–	–	–	–	–	-51.7
CCOc1ccc(N2C(=O)NC(=O)/C(=C\c3ccccc3[N+](=O)[O-])C2=O)cc1	–	–	–	–	–	?
Oc1ccccc1C1NCc2ccccc2-n2cccc21 (stereo not drawn)	–	–	–	·	–	–
CN1C(=O)/C(=C\c2ccc(Br)s2)C(=O)NC1=S	–	–	–	·	–	-77
COc1ccc(/C=C2/C(=O)NC(=O)N(c3ccc(C)c(C)c3)C2=O)cc1CN1C(=O)c2ccccc2C1=O	–	–	–	–	–	-66
CCOC(=O)CSCCOc1ccc(C=C2C(=O)NC(=O)NC2=O)cc1OC	–	–	–	–	–	?
N#Cc1c(/N=C/C2C(=O)NC(=S)NC2=O)sc2c1CCCC2	–	–	?	–	–	-55.4
CCN(CC)C(=O)c1ccc(N(Cc2ccccc2)S(C)(=O)=O)cc1	–	–	–	·	–	–
CN1CCc2cc(O)cc3c2[C@H]1Cc1ccc(O)c(O)c1-3	–	–	–	·	–	-52.2
COc1cc(C[C@@H](C)N)c(OC)cc1C	·	·	·	·	–	·
CCCCC/C=C\C/C=C\C/C=C\C/C=C\CCCC(=O)OC(CO)CO	?	·	·	–	·	·
O=c1[nH]c(=S)[nH]c(O)c1N=Nc1ccc(S(=O)(=O)N2CCOCC2)cc1	–	?	–	–	–	-55.0
CCN(CC)c1ccc(/C=C2\C(=O)NC(=O)N(Cc3ccco3)C2=O)cc1	–	–	?	–	–	-57.1
Cc1ccc(-n2c(/C=C/c3ccc(Br)s3)nc3ccccc3c2=O)cc1C	–	–	–	·	–	·
O=C(Cc1ccc(Cl)c(Cl)c1)N1CCCC[C@H]1CN1CCCC1	·	·	·	–	·	·
COc1ccc2c(c1)NP(=S)(Oc1ccccc1)N2 (stereo not drawn)	–	–	?	–	–	–
CC[C@@]1(O)C(=O)OCc2c1cc1n(c2=O)-c2cc3ccccc3nc2C1	28µM	·	·	–	·	·
O=P1(NCc2ccco2)COc2ccccc2OC1	–	–	–	–	–	·
O=C1NCN(c2ccccc2)C12CCN(C(c1cc3ccccc3o1)c1nnnn1-c1ccc3c(c1)OCCO3)CC2 (stereo not drawn)	·	·	·	·	–	–
O=[As](O)(O)c1ccc2nc3cc([As](=O)(O)O)ccc3nc2c1	·	·	·	–[14.2 µM]	·	·
N#Cc1ccccc1Cn1cc(C(=O)c2ccco2)c2ccccc21	–	–	–	–	–	·
SMILES	KAT2A inh	Tb PGK inh	Pin1 inh	GoLoco inh red	PI4K2A block	PI5P4K alpha inh
C=CCN1C(=O)NC(=O)/C(=C/c2ccc(N(C)C)c(Br)c2)C1=O	–	–	–	–	–	-59.2
COc1cccc(C(=O)c2c(N)c(-c3nc(-c4ccccc4)cs3)c3ccccn23)c1	–	·	?	·	–	·
O=C(O)c1cc[c]([Hg][S]c2ncnc3nc[nH]c23)cc1	·	·	·	0.63µM	·	·
CCOc1ccccc1N1C(=O)NC(=O)/C(=C/c2ccc3c4c(cccc24)CC3)C1=O	–	–	?	–	–	-64
Cc1ccc(N2C(=O)NC(=O)/C(=C\c3cccn3C(C)(C)C)C2=O)cc1	–	·	–	–	–	–
Nc1nc2c(ncn2[C@@H]2O[C@H](CO)[C@@H](O)[C@@H]2O)c(=[SH+])[nH]1.O=[N+]([O-])c1ccc(O)[c]([Hg])c1	·	·	·	0.11µM	·	·
C=CCn1c(O)c(/C(C)=N/NC(=S)Nc2ccccc2)c(=O)[nH]c1=O	–	–	–	–	–	-63.6
